GalR3 antagonist: blocks the human galanin receptor 3 | O60755 | HEK293 GalR3-CNG cAMP membrane potential fluorescence; galR3 body fused to GalR1 C-terminus | 0.44% of 360,000 active | inhibition, % at 3 µM | AID 651719;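 active means inhibition above the screen-wide average plus 3 SD, cut at about 13% in these data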;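 further: forskolin and galanin both at EC90 stimulate the cells; cAMP rise reported by CNG channel membrane potential dye signal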
COUP-TFII inh: inhibitors of human COUP-TFII (NR2F2). HEK293T NGFI-A luciferase reporter, luminescence. inhibition, % at 8.6 µM. 0.7% of 370,000 active;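 active means inhibition above a per-plate cutoff, mean inhibition of test wells between control levels plus 3 SD, cut at about 38% in these data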;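 further: cells cotransfected with COUP-TFII expression vector driving the NGFI-A reporter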
NCOA1 inh: inhibitors of human steroid receptor coactivator 1 (SRC1); HEK293 GAL4-SRC1 luciferase reporter, luminescence; Q15788; AID 588354; 0.12% of 360,000 active; inhibition, % at 3.6 µM;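 active means inhibition above the campaign mean plus 3 SD, with each screening campaign given its own cutoff, cut at about 60% in these data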
NCOA3 inh: human NCOA3 inhibition. Q9Y6Q9. HEK293 GAL4-SRC3 luciferase reporter, luminescence. inhibition, % at 3.6 µM. 0.17% of 360,000 active. AID 588352;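 active means inhibition above a per-campaign cutoff, the mean of all compounds plus 3 SD, cut at about 60% in these data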;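 further: higher means less SRC3-driven luciferase light from the GAL4 reporter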
NCOA2 inhibitor: human SRC2 (NCOA2) inhibition | AID 651957 | HEK293 GAL4-SRC2 luciferase reporter, luminescence | inhibition, % at 9 µM | Q15596 | 0.17% of 370,000 active;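 active means inhibition above the mean inhibition of all tested compounds plus 3 SD, set per campaign, cut at about 52% in these data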
LRH-1 inv ag: suppresses constitutive activity of human LRH-1. inhibition, % at 3.6 µM. 0.13% of 360,000 active. HEK293T StAR-luciferase reporter, LRH-1 transfected, 24 h;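 active means inhibition above the mean inhibition of all tested compounds plus 3 SD, cut at about 73% in these data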
GalR3 conf: confirmation of human galanin receptor 3 antagonists | HEK293 GalR3 CNG cAMP biosensor, membrane potential fluorescence; galR3 fused to GalR1 carboxy tail; challenged with forskolin and galanin at EC90 | inhibition, % at 3 µM | shares compounds with GalR3 antagonist | 59% of 1,600 active;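 active means inhibition above the primary screen's cutoff, the mean inhibition of all screened compounds plus 3 SD, cut at about 13% in these data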
HEK-CNG parental: acts as nonspecific agonist in parental HEK-CNG cells | AID 652268 | activation, % at 3 µM | HEK293-CNG parental cells, cAMP membrane potential fluorescence; normalised: DMSO wells 0%, forskolin wells 100% | shares compounds with GalR3 antagonist | 10% of 1,600 active; in the data active means activation above about 1.3%
Large screens that a line does not name were inactive (follow-up assays come after a bar, where shown). The list is not random: actives were taken first. Their share in the collection is about 1.1%.

O=C(NC1CCCCC1)C(c1cccnc1)N(C(=O)CCl)c1cccc(Cl)c1 (stereo not drawn)	NCOA3 inh 69.2, NCOA2 inhibitor 56.8
O=C1[C@@H](CCc2ccccc2)[C@@H]2c3ccccc3C=NN2[C@@H]2c3ccccc3C=NN12	none (no result: GalR3 antagonist, NCOA1 inh, NCOA3 inh, LRH-1 inv ag)
C=CCN1C(=O)[C@@H](CC(=O)NCc2ccccc2)[C@]2(C(=O)OCC)CCCCC/C=C/12	none (no result: GalR3 antagonist, NCOA1 inh, NCOA3 inh, LRH-1 inv ag)
Cc1c(C(=O)N(Cc2ccc(F)cc2)C2CCS(=O)(=O)C2)oc2ccccc12 (stereo not drawn)	LRH-1 inv ag 94
CCOc1ccc(NC(=S)NC(=O)c2c(Cl)cnn2CC)c([N+](=O)[O-])c1	GalR3 antagonist 13.5 | GalR3 conf inactive | HEK-CNG parental inactive
COCCOC(=O)c1c(NC(=O)CN2c3ccccc3CC2C)sc(C(N)=O)c1C (stereo not drawn)	GalR3 antagonist 16.9 | GalR3 conf inactive | HEK-CNG parental inactive
c1ccc(-n2cnnc2SCc2cn3ccccc3n2)cc1	GalR3 antagonist 54.2 | GalR3 conf inactive | HEK-CNG parental inactive
CCOc1ncccc1C(=O)OCC(=O)c1ccccc1Br	GalR3 antagonist 16 | GalR3 conf inactive | HEK-CNG parental inactive
CC(=O)NCCc1nc2ccccc2n1Cc1ccc(C)cc1	none (no result: GalR3 antagonist) | GalR3 conf inactive | HEK-CNG parental inactive
CCn1c2ccccc2c2cc(NC(=O)COC(=O)c3cccc(F)c3F)ccc21	none (no result: GalR3 antagonist, NCOA1 inh, NCOA3 inh, LRH-1 inv ag)
O=C(NC1CCCCN(Cc2ccc(OC(F)(F)F)cc2)C1=O)c1cccc(C(F)(F)F)c1 (stereo not drawn)	none (no result: GalR3 antagonist, NCOA1 inh, NCOA3 inh, LRH-1 inv ag)
Cc1ccc(C(=S)N2CCN(Cc3ccccc3)CC2)cc1	none
CC(C)=CCC[C@@]1(C(=O)O)[C@@H]2C/C=C(\C)CC/C=C(\C)CC[C@H]1[C@]1(CC2)CO1	none (no result: GalR3 antagonist, NCOA1 inh, NCOA3 inh, LRH-1 inv ag)
O=C(O)c1cccc2c1C(=O)c1ccccc1-2	none
Brc1ccc(OCCCN2CCOCC2)cc1	GalR3 antagonist 16.4 | GalR3 conf inactive | HEK-CNG parental inactive
Cc1ccc(Cn2nnc3c2-c2ccccc2S(=O)(=O)N(C(C)(C)C)C3)cc1	none (no result: GalR3 antagonist, NCOA1 inh, NCOA3 inh, LRH-1 inv ag)
COc1cc2c(cc1OC)-c1cc(N3CCCCCC3)nc(=O)n1CC2	GalR3 antagonist 50 | GalR3 conf 14 | HEK-CNG parental inactive
Cc1[nH]nc(SCC(=O)N2CCCCCC2)c1[N+](=O)[O-]	GalR3 antagonist 13.9 | GalR3 conf inactive | HEK-CNG parental inactive
COc1cc2c(cc1OC)C(=O)C(c1ccc3c(c1)OCO3)CC2 (stereo not drawn)	none
COc1cc(C(=O)NCCCN(C)C)ccc1OCC(=O)Nc1cccc(C(F)(F)F)c1	none
COC(=O)[C@]12C[C@H](CC(=O)NCc3cccs3)C(=O)N(Cc3ccco3)C1=C[C@H](C(C)(C)C)O[C@@H]2C	none (no result: GalR3 antagonist, NCOA1 inh, NCOA3 inh, LRH-1 inv ag)
CNc1nc2c(N)ncnc2n1[C@H]1O[C@@H](CO)[C@H](O)[C@@H]1O	GalR3 antagonist 26.1 | GalR3 conf 39.9 | HEK-CNG parental inactive
CC(=O)N[C@@H]1C[C@@H]2O[C@H](CO)CC[C@@H]2O[C@@H]1CCc1ccc(-c2ccc(F)cc2)cc1	none (no result: GalR3 antagonist, NCOA1 inh, NCOA3 inh, LRH-1 inv ag)
Cc1ccc(-n2ncc3c(SCc4cccnc4)ncnc32)c(C)c1	GalR3 antagonist 60.3 | GalR3 conf 97.5 | HEK-CNG parental inactive
Cc1cccc(-c2nc3ccccc3c(=O)n2NC(=O)/C=C/c2ccc([N+](=O)[O-])cc2)c1	GalR3 antagonist 44.6 | GalR3 conf 33.9 | HEK-CNG parental inactive
O=C(NCCO)c1cc2ccccc2cc1O	none
O=C(O)c1ccc(CSc2nnc(COc3ccccc3)o2)cc1	none
O=C(O)c1ccc(O)c(O)c1	GalR3 antagonist 13 | GalR3 conf inactive | HEK-CNG parental inactive
CC(C)[C@H]1COc2c3ccccc3nn21	none (no result: GalR3 antagonist, NCOA1 inh, NCOA3 inh, LRH-1 inv ag)
